Usually inhibition stands for the relative decrease from the control value, in per cent.

Values without a mark were called inactive. Calls of active or inactive are those of the source. Rule as the data show it, unless noted: active = inhibition above about 44%; inactive = the rest.

The nature of assay [1]: StAR promoter reporter inhibitors, counter-screen for LRH-1 inverse agonist project, cell-based, luminescence, high throughput (AID 651611; in the data active = inhibition above about 28%). Particulars: StAR promoter luciferase reporter counterscreen, at 3.6 µM, stronger effect = higher value.
Assay [2] has as its target Nuclear receptor subfamily 5 group A member 2 (Homo sapiens) (UniProt O00482). The assay is described as follows: LRH-1 (NR5A2) inverse agonists, retest, confirmation, cell-based, luminescence (AID 651613; in the data active = inhibition above about 42%;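 also: HEK293T cells co-transfected with LRH-1 and StAR promoter luciferase reporter; 0% = vehicle wells and 100% = parental cells lacking receptor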). As to conditions: cell-based LRH-1 luciferase reporter, inverse agonism; at 3.6 µM; stronger effect = higher value.
Assay [3] concerns the target Steroidogenic factor 1 (Homo sapiens) (UniProt Q13285). The assay is described as follows: SF1 (NR5A1) inverse agonists, counter-screen for LRH-1 inverse agonist project, cell-based, luminescence, high throughput (AID 651614).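 Also: cells cotransfected with StAR promoter reporter and SF1 expression vector; 0% = vehicle on cells with receptor and 100% = vehicle on cells lacking receptor.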 Particulars: cell-based SF1 luciferase reporter, at 3.6 µM, stronger effect = higher value. (A counterscreen serves to expose hits that act by an unwanted route or on another target.)

The nature of assay [4]: VP16 transactivation reporter inhibitors, counter-screen for LRH-1 inverse agonist project, cell-based, luminescence, high throughput (AID 651615; in the data active = inhibition above about 33%). Particulars: Gal4-VP16 luciferase reporter cells, at 3.6 µM, stronger effect = higher value.

Nuclear receptor subfamily 5 group A member 2 (Homo sapiens), sequence (O00482 whole entry, looked up): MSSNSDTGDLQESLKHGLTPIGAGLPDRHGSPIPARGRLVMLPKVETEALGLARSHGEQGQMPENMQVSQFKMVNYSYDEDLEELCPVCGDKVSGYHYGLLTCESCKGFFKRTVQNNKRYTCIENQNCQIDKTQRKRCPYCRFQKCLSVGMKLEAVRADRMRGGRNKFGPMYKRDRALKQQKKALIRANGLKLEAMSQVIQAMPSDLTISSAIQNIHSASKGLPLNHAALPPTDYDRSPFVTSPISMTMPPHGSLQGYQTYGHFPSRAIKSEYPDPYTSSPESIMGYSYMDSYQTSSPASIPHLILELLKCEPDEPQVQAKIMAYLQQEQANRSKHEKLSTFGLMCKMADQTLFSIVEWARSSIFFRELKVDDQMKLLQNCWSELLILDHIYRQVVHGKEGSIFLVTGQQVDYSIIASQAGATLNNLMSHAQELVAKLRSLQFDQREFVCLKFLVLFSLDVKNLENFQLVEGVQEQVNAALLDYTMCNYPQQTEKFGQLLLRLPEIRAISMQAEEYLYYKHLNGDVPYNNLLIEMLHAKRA
Steroidogenic factor 1 (Homo sapiens), sequence (Q13285 whole entry, looked up): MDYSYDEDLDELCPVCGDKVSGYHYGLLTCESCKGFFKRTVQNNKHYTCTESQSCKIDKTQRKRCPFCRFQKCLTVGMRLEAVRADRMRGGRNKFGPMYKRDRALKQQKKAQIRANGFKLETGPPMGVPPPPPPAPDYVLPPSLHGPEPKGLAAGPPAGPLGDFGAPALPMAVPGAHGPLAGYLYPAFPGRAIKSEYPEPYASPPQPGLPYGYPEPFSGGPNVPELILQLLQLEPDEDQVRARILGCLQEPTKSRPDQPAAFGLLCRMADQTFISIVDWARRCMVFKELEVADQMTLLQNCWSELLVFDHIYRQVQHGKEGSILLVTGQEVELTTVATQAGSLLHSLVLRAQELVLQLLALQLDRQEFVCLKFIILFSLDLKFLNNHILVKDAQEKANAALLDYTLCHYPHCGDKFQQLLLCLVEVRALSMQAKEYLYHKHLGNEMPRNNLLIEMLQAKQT

`COc1cccc(C(=O)N/N=C2/SCC(=O)N2CCc2ccc(OC)c(OC)c2)c1`: the inhibition is 10.8% in assay [1], 31.3% in assay [2], 36.8% in assay [3] and -5.38% in assay [4].
As to `Cc1ccc(CN2CCC[C@]3(N[C@H](c4ccc(C(F)(F)F)cc4)[C@@H]4C(=O)N(Cc5ccccc5)C(=O)[C@@H]43)C2=O)cc1`, the inhibition in assay [1] is -2.71%; in assay [2], 24.8%; in assay [3] it was 28.4%; in assay [4], 22%.
Take `COc1cccc(-c2cnc3c(NC=O)cc(-c4ccc(S(C)(=O)=O)cc4)cn23)c1`: the inhibition in assay [1] was 30.2% (active); in assay [2], 61.5% (active); in assay [3], 52.4% (active); in assay [4], -0.78%.
On the same counts, the results for `CC(=O)Nc1cccc(C(=O)OCC(=O)N2CCN(C(=O)COC(=O)c3cccc(NC(C)=O)c3)CC2)c1` are 21.9%, 55.5% (active), 47.6% (active) and -10.3%.
On the same counts, the results for `O=C(Nc1ccc2[nH]c(=O)[nH]c2c1)c1ccc([N+](=O)[O-])o1` are 7.96%, 65.1% (active), 65.8% (active) and -11.8%.
On to `COc1ccc(NC(=O)CN2C(=O)NC(C)(c3ccc(C)cc3)C2=O)c([N+](=O)[O-])c1` (centres undefined), for which the inhibition in assay [1] was 9.06%; in assay [2], 56.2% (active); in assay [3] it was 55.1% (active); in assay [4] it was -9.49%.
On the same counts, the results for `CCCOc1ccc(N)cc1N` are 11.1%, 21.4%, 27% and -3.38%.
For `Oc1ccccc1-c1nc(NCC2CCCO2)c2ccccc2n1` (centres undefined) the same measures were 26.3%, 66.2% (active), 58% (active) and -8%.
For `COc1ccc2c(c1)c[n+](C)c1c3cc(OC)c(OC)cc3ccc21` the same measures were 12.1%, 58.3% (active), 56.5% (active) and 68.9% (active).
Regarding `Cc1ccc(N2C(=O)C(Cl)=C(N3CCN(C)CC3)C2=O)c(C)c1`, the inhibition in assay [1] is 13.1%; in assay [2], 50.3% (active); in assay [3], 39%; in assay [4] it was -9.83%.
For `CCCN1Cc2cccc(C(=O)NC(C)c3cccs3)c2C1=O` (centres undefined), the inhibition in assay [1] was -7.74%; in assay [2] it was 38.5%; in assay [3], 27.5%; in assay [4], 0.87%.
Turning to `O=C(CN1CCN(c2ncccn2)CC1)N1CCCc2c1c(=O)oc1ccc(O)cc21`, the inhibition in assay [1] is 13%; in assay [2] it was 62.6% (active); in assay [3], 53.6% (active); in assay [4], -33.2%.
For `N#CCSc1ccccc1NC(=O)CN1C(=O)C2CC=CCC2C1=O` (centres undefined) the same measures were 10.9%, 58.1% (active), 60.2% (active) and -7.26%.
With `CC(=O)N(/N=C/c1ccc([N+](=O)[O-])o1)c1nc2ccccc2c(=O)n1-c1ccccc1`, the inhibition is 19.4% in assay [1], 69% (active) in assay [2], 55.2% (active) in assay [3] and 2.37% in assay [4].
On the same counts, the results for `C=CCn1c(CCNC(=O)c2cccs2)nnc1SCC(=O)Nc1cccc(Cl)c1C` are 8.38%, 57.9% (active), 53.4% (active) and 2.77%.
On to `CC1(C)CC2CC(C)(CN2S(=O)(=O)c2ccc(C(=O)Nc3cccc(S(=O)(=O)N4CCOCC4)c3)cc2)C1` (centres undefined), for which the inhibition in assay [1] is 13%; in assay [2] it was 59% (active); in assay [3], 56.4% (active); in assay [4], 56% (active).
For `CN1CCN(/N=C/c2nc(-c3cccc([N+](=O)[O-])c3)n3ccccc23)CC1`, the inhibition is -4.33% in assay [1], 38.9% in assay [2], 42.2% in assay [3] and 3.29% in assay [4].
With `CC(=O)N1CCc2c(sc(NC(=O)c3ccc([N+](=O)[O-])o3)c2C(N)=O)C1`, the inhibition in assay [1] was 19.9%; in assay [2], 65.2% (active); in assay [3], 65.3% (active); in assay [4], -14.1%.
For `Cc1cc(NCCCCCCCNc2cc(C)nc3cc([N+](=O)[O-])ccc23)c2ccc([N+](=O)[O-])cc2n1` the same measures were -0.67%, 26.2%, 40.3% and 39.7% (active).
For `Cc1ccc(NC(=O)[C@H](Cc2c[nH]c3ccccc23)NC(=O)[C@@H]2Cc3ccccc3CN2)c(C)c1` the same measures were 78.4% (active), 3.94%, 71.4% (active) and 77.5% (active).
For `Cc1cc(C)c2nc(NC(=O)c3ccc([N+](=O)[O-])o3)sc2c1` the same measures were -2.6%, 50.8% (active), 53.7% (active) and -14.5%.
As to `COc1ccc(N2CCN(C(=O)CSc3nnc(-c4cc5ccccc5cc4O)n3C)CC2)cc1`, the inhibition in assay [1] was 19.8%; in assay [2] it was 59% (active); in assay [3], 58.3% (active); in assay [4], 13.6%.
With `O=C(CSc1nc(=O)n2cc(Cl)ccc2n1)Nc1ccc2c(c1)OCCO2`, the inhibition in assay [1] was 3.01%; in assay [2], 47.8% (active); in assay [3] it was 44.1% (active); in assay [4], -4.83%.
Take `CCC(NC(=O)CCl)c1ccc(C)cc1` (centres undefined): the inhibition was 29.5% (active) in assay [1], 67.3% (active) in assay [2], 53.9% (active) in assay [3] and -27.2% in assay [4].
For `CC(=O)c1ccc(NC(=O)COc2ccccc2C(=O)Nc2ccccc2)cc1` the same measures were 5.25%, 54.9% (active), 45.9% (active) and -21.9%.
On the same counts, the results for `COc1ccc(-c2nn(C)c(=O)c3ccccc23)cc1NS(C)(=O)=O` are 49.6% (active), 53.6% (active), 41.2% and -52.2%.
For `COc1cc2c3c(cccc3c1)C(=O)N(CCN1CCCC1)C2=O` the same measures were 12.7%, 72.8% (active), 49.7% (active) and 70.9% (active).
With `CC(=O)/C(=N/Nc1ccccc1[N+](=O)[O-])N1CCCc2ccccc21`, the inhibition in assay [1] is 17.5%; in assay [2], 49.2% (active); in assay [3], 52.1% (active); in assay [4], 22.7%.
Consider `N#Cc1ccccc1NC(=O)c1ccccc1OCC(=O)Nc1ccc2c(c1)oc1ccccc12`, for which the inhibition in assay [1] was 13.3%; in assay [2], 33.9%; in assay [3] it was 23.9%; in assay [4], 4.76%.
For `CCNC(=S)N1CCN(c2nc(CC)nc3sc4c(c23)CCCC4)CC1`, the inhibition in assay [1] is 1.42%; in assay [2] it was 48.3% (active); in assay [3] it was 37.6%; in assay [4] it was 5.39%.
`COc1ccc(CCNC(=O)COC(=O)c2cccn2C)cc1`: the inhibition in assay [1] was 19%; in assay [2], 42.9% (active); in assay [3] it was 46.3% (active); in assay [4], -13.7%.
With `CCOc1ccc(NC(=O)CSc2nnc(CNC(=O)c3cccs3)o2)cc1`, the inhibition in assay [1] was 20%; in assay [2], 60.3% (active); in assay [3], 59.6% (active); in assay [4] it was -0.65%.
For the molecule `O=C(COc1ccc(S(=O)(=O)N2CCCC2)cc1Cl)NCc1ccc2c(c1)OCO2`, the inhibition in assay [1] is 26.1%; in assay [2], 34%; in assay [3], 32.6%; in assay [4] it was 2.14%.
On to `CCN(CC)C1Oc2cc3c(cc2C(c2cccc(OC)c2O)C1C)OCO3` (centres undefined), for which the inhibition in assay [1] was 23.9%; in assay [2], 53.1% (active); in assay [3], 72% (active); in assay [4] it was 15.5%.
For `CCOC(=O)C(C)Oc1cccc2c(=O)n(CC(=O)Nc3ccc4c(c3)OCCO4)ccc12` (centres undefined) the same measures were 5.33%, 58.5% (active), 51.7% (active) and -1.21%.
On the same counts, the results for `CS(=O)(=O)N1Cc2cc(C(=O)NCC3CC3)nc(-c3cccc(-c4cccnc4)c3)c2[C@@H]1CCO` are 8.47%, 49.4% (active), 47.5% (active) and -12.3%.
As to `Cc1cc(OCC(=O)NCc2cccnc2)c2c(C)c(C)c(=O)oc2c1`, the inhibition in assay [1] is 9.8%; in assay [2], 61.8% (active); in assay [3] it was 50.5% (active); in assay [4], -8.94%.
On the same counts, the results for `COc1ccccc1Oc1nnnn1-c1ccc(C(N)=O)cc1` are 15.4%, 48% (active), 51.8% (active) and -9.03%.
Turning to `CCn1nnc(NC(=O)c2ccc([N+](=O)[O-])o2)n1`, the inhibition was 10.3% in assay [1], 57.8% (active) in assay [2], 59.9% (active) in assay [3] and -13.8% in assay [4].
On the same counts, the results for `O=C(CSc1ncnc2c1cnn2Cc1ccccc1)Nc1ccc2c(c1)OCCO2` are 2.88%, 61.3% (active), 54% (active) and 2.68%.
On the same counts, the results for `CCCC(=O)N1CCN(c2ccc(NC(=O)c3ccc([N+](=O)[O-])o3)cc2)CC1` are -1.48%, 52.9% (active), 55.4% (active) and -18.4%.
Take `Cc1cc2oc(C(=O)NCc3ccncc3)c(C)c2cc1C`: the inhibition in assay [1] is -3.56%; in assay [2], 36.2%; in assay [3] it was 39.6%; in assay [4], 3.82%.
For `Cc1cc(Cl)ccc1NC(=O)CN1C(=O)C(=O)N(C2CCCC2)C1=O` the same measures were 5.58%, 50.9% (active), 43.8% (active) and 1.38%.
Regarding `COC(=O)c1ccc(NC(=O)CSc2nncn2-c2cccnc2)cc1`, the inhibition in assay [1] was -6.12%; in assay [2], 44.6% (active); in assay [3], 34.3%; in assay [4], 0.63%.
On the same counts, the results for `Cc1cc(C)c2nc(-c3cccnc3)cc(C(=O)NC(C)c3cnn(C)c3C)c2c1` (centres undefined) are 10.3%, 57.6% (active), 50.9% (active) and -13.5%.
On the same counts, the results for `COc1cccc(-c2cnc3c(NC(C)=O)cc(-c4ccc(S(C)(=O)=O)cc4)cn23)c1` are 15.6%, 53.3% (active), 41.6% and -13.3%.
For `CCOC(=O)c1cc2sccc2n1CC(=O)Nc1ccc2c(c1)OCCO2`, the inhibition in assay [1] was 7.97%; in assay [2], 55.1% (active); in assay [3] it was 52.2% (active); in assay [4] it was -2.96%.
For the molecule `COc1ccc(CCNC(=O)CN2C(=O)C3(OCCCO3)c3ccccc32)cc1OC`, the inhibition is 11.2% in assay [1], 45.7% (active) in assay [2], 52.5% (active) in assay [3] and -9.46% in assay [4].
On the same counts, the results for `CCCn1c2c(c(=N)c3c1CCC3)CCCC2` are 4.81%, 61.8% (active), 55% (active) and 44.9% (active).
For `Clc1ccccc1-c1nnc2sc(-c3ccncc3)nn12` the same measures were 15.3%, 52.6% (active), 50.9% (active) and 3.81%.
For `Cc1ccccc1N=C1NC(=O)/C(=C/c2cccnc2)S1` the same measures were 13.1%, 39.8%, 40.2% and 8.55%.
